Test results: PubChem BioAssay (NCI)
This is part of a sample that, as a whole, favours compounds with a hit. Of some 83,000 tested, about 20% had one in any assay.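 Single-concentration screen, 48 h exposure, 96-well plates. Endpoint: percent growth. Below 10 = active.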 The source made the active and inactive calls.

These molecules were tested on HL-60(TB) leukemia (assay: NCI-60 one-dose screen, 48 h (100 = growth as untreated, 0 = no growth, -100 = all killed)). Conditions: 10 µM unless noted.
For `COc1cc(C=Nc2oc(-c3ccccc3)c(-c3ccccc3)c2C#N)cc(CN2CCCCC2)c1O`, the growth was 92.5% (inactive). In the case of `CSc1nc2ccccc2cc1/C=C1/C=C(c2ccccc2)NC1=O`, the growth was 85.7% (inactive). `COc1cc(C(=O)NC(=S)Nc2ccc3ccccc3c2)cc(OC)c1OC` was tested, and the growth was 97.1% (inactive). With `COc1ccc2ncccc2c1Cc1c(OC)ccc2ncccc12` the growth was 42.3% (inactive). For `CC(C)(Cl)CCC1=C(Cl)C(=O)c2ccccc2C1=O`, the growth was -10.1% (active). In the case of `CCOC(=O)C1=C(C(F)(F)F)NC(=O)NC1CN1C(=O)c2ccccc2C1=O` (stereo not given), the growth was 46.2% (inactive). In the case of `O=C(/C=C/c1ccc(B(O)O)cc1)/C=C/c1ccc(B(O)O)cc1`, the growth was 21.7% (inactive). With `Cc1nc2ccccc2c(/C=C/c2ccc(Cl)cc2)c1C(=O)/C=C/c1ccccc1` the growth was 5.7% (active). With `Cc1[nH]c(-c2nc3ccccc3[nH]2)c(C)c1C(=O)N1CCc2sccc2C1` the growth was 99.3% (inactive). In the case of `COc1ccc(-c2nc(-c3nc4ccc(Cl)cc4[nH]3)c3ccccn23)cc1`, the growth was 82.8% (inactive). With `COc1cc(-c2nc3c(c(C)nc4c3nnn4-c3ccccc3)c(=O)o2)cc(OC)c1OC` the growth was 105% (inactive). `CCCC(O)Cn1ncc(C(=O)OCC)c1NC(=O)NCc1cccc(C(F)(F)F)c1` (stereo not given) was tested, and the growth was 71.2% (inactive). In the case of `CN1CCc2c(sc3nc4n(-c5ccc(Cl)cc5)c(=O)[nH]n4c(=O)c23)C1`, the growth was 89.3% (inactive). `Nc1nc(N)c2c(n1)NC1(C=C(O)c3ccccc31)C1=C(N2)c2ccccc2C1=O` (stereo not given) was tested, and the growth was 71% (inactive). For `O=C(O)c1cc([N+](=O)[O-])ccc1Oc1ccccc1`, the growth was 88.6% (inactive). `C=C1C(=O)O[C@H]2[C@H]1CC/C(COC(=O)CCCCCCCC(=O)OC/C1=C/CC[C@@]3(C)O[C@H]3[C@H]3OC(=O)C(=C)[C@@H]3CC1)=C\CC[C@@]1(C)O[C@@H]21` was tested, and the growth was -18.3% (active). With `CCNCCCn1c2c(c3ccc(Cl)cc3c1=O)C(=O)c1cc(OC)cnc1-2` the growth was -42.9% (active). `Oc1ccccc1/C=N\Nc1ccccc1` was tested, and the growth was 16.5% (inactive). `c1ccc([P+](CCCc2n(Cc3ccc4ccccc4c3)c3ccccc3[n+]2Cc2ccc3ccccc3c2)(c2ccccc2)c2ccccc2)cc1` was tested, and the growth was 22.6% (inactive). For `CCCCCC(=O)OCc1ccc(Cl)c(Cl)c1`, the growth was 97.2% (inactive). With `COc1ccc(-n2nc(C)c3c(Nc4ccc(NC(=O)Nc5cccc(C(F)(F)F)c5)cc4)ncnc32)cc1` the growth was -1.99% (active). For `COc1cc(-c2nc3ccc(C)cc3[nH]2)ccc1OCC(=O)N=Nc1c(O)[nH]c2ccc(Cl)cc12`, the growth was -55.6% (active). For `CN1CCN(Cc2ccc(NC(=O)c3cncc(C#Cc4nc(N)nc5[nH]ncc45)c3)cc2C(F)(F)F)CC1`, the growth was 1.4% (active). In the case of `Cc1cc(C)c2c(c1)N1OC(C2)C[C@H]1/C=C/c1ccccc1` (stereo not given in full), the growth was 82.2% (inactive). For `CN1CCN(CC(=O)N(C)c2ccc(N=C(c3ccccc3)c3c(O)[nH]c4ccc([N+](=O)[O-])cc34)cc2)CC1`, the growth was 53.5% (inactive). For `CC(=O)O[C@H]1CC[C@]2(C)[C@H]3C(=O)C=C4[C@@H]5C[C@](C)(C(=O)N6CCCNCC6)CC[C@]5(C)CC[C@@]4(C)[C@]3(C)CC[C@H]2C1(C)C`, the growth was -61.9% (active). For `S=c1nn[nH]c2ccccc12`, the growth was 105% (inactive). In the case of `c1ccc(N2CCN(c3nncc4ccccc34)CC2)nc1`, the growth was 96.6% (inactive). `O=C(Nc1ccc(Cl)cc1)c1cc(NCc2cc(O)ccc2O)ccc1O` was tested, and the growth was 0.347% (active). With `O=C(O)CS(=O)c1ccc(Cl)cc1` (stereo not given) the growth was 86.2% (inactive). For `CC1=NNC(=O)C1CCC(=O)N/N=C(\C)c1ccc2ccccc2c1` (stereo not given), the growth was 86.4% (inactive). With `CNC(=O)c1cc(Oc2cccc3nc(NC(=O)Nc4cc(C(F)(F)F)cc(C(F)(F)F)c4)ccc23)ccn1` the growth was 70.5% (inactive). For `O=C1NC(=S)S/C1=C\c1cccc([N+](=O)[O-])c1`, the growth was 83.8% (inactive). For `CCOC(=O)c1cnn(CC(C)O)c1NC(=O)NCc1ccccc1C(F)(F)F` (stereo not given), the growth was 58% (inactive). With `COc1ccc(C(O)c2cc3c(N)c(C(=O)Nc4cccc5ccccc45)sc3nc2C)cc1` (stereo not given) the growth was -1.39% (active). With `C=C[C@@H]1C[C@@H]2Cc3ccccc3N1O2` the growth was -12.8% (active). In the case of `O=C(Oc1ccc2c(c1)sc1nc(-c3ccccc3)[nH]c(=O)c12)C(F)(F)F`, the growth was 2.56% (active). With `Oc1ccc(O)c(-c2ccccc2)c1` the growth was 35.4% (inactive). `COCCn1cc(-c2nc(-c3cn(CCOC)c4ncccc34)cs2)c2cc(F)ccc21` was tested, and the growth was 97.8% (inactive). For `COC1CC2CCC(C)C(O)(O2)C(=O)C(=O)N2CCCCC2C(=O)OC(C(C)CC2CCC(O)C(OC)C2)CC(=O)C(C)C=C(C)C(O)C(OC)C(=O)C(C)CC(C)/C=C/C=C/C=C1C` (stereo not given), the growth was 86.6% (inactive).
